According to PubChem BioAssay (NCATS):
Where “and” joins values, the source holds several entries; their conditions need not be identical. Equal values may be shown once. Results filed as inconclusive are left out. Calls of active or inactive are those of the source. Calls follow the shape of the dose curve; as a rule, active = well fitted inhibition curve with a large enough effect; inconclusive = small, poorly fitted or top-dose-only effect; inactive = flat fitted curve, though single readings scatter.

Columns and labels:
PC15 = assay: qHTS profiling for inhibitors of Plasmodium falciparum proliferation (AID 504749); conditions: P. falciparum in erythrocytes, SYBR Green DNA, 72 h; series mostly up to 28.7 µM
How it was run: (§1)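 SYBR Green fluorescence (ex 485 nm, em 535 nm) reports parasite DNA after 72 h compound exposure of infected red cells at 0.3% parasitemia, 2.5% hematocrit; signal normalized to 0.29 uM artemisinin and vehicle wells.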

PC26 = assay: as above; conditions: P. falciparum in erythrocytes, SYBR Green DNA, 72 h; series mostly up to 28.7 µM
How it was run: as §1

PC49 = assay: as above; conditions: P. falciparum in erythrocytes, SYBR Green DNA, 72 h; series mostly up to 28.7 µM
How it was run: as §1

SC27B = assay: as above; conditions: P. falciparum in erythrocytes, SYBR Green DNA, 72 h; series mostly up to 28.7 µM
How it was run: as §1

TAB109 = assay: as above; conditions: P. falciparum in erythrocytes, SYBR Green DNA, 72 h; series mostly up to 28.7 µM
How it was run: as §1

TAB113 = assay: as above; conditions: P. falciparum in erythrocytes, SYBR Green DNA, 72 h; series mostly up to 28.7 µM
How it was run: as §1

TAB165 = assay: as above; conditions: P. falciparum in erythrocytes, SYBR Green DNA, 72 h; series mostly up to 28.7 µM
How it was run: as §1

W2 = assay: as above; conditions: P. falciparum in erythrocytes, SYBR Green DNA, 72 h; series mostly up to 28.7 µM
How it was run: as §1

CRL-7250 = normal cell line; assay: Cytotoxic Profiling of Annotated Libraries Using Quantitative High-Throughput Screening (AID 1296008); conditions: Five cell lines viability, CellTiter-Glo ATP luminescence, 48-72 h; max response: active compounds read low; as to max response: % is scaled to controls: 0 for no effect and ±100 for the full control effect
How it was run: (§2)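 Cells exposed to compounds for 48 or 72 hr at 37 degrees Celsius. Viability read as ATP-coupled luminescence with CellTiter-Glo after 10 min at room temperature.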

HaCat [1] = assay: as above; conditions: Five cell lines viability, CellTiter-Glo ATP luminescence, 48-72 h; max response: active compounds read low
How it was run: as §2

KB-3-1 = assay: as above; conditions: Five cell lines viability, CellTiter-Glo ATP luminescence, 48-72 h; max response: active compounds read low
How it was run: as §2

NIH3T3 [2] = assay: as above; conditions: Five cell lines viability, CellTiter-Glo ATP luminescence, 48-72 h; max response: active compounds read low
How it was run: as §2

HACAT [3] = assay: qHTS assay to identify novel small-molecules to repurpose for Merkel cell carcinoma treatment (AID 1296009); conditions: MCC and control cell lines, CellTiter-Glo viability, 72 h; at 44.8 µM (top of the series) unless noted
How it was run: (§3)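 CellTiter-Glo luminescence after 72 hr compound exposure at 37 degree celsius gave cell viability. Libraries NPC and MIPE were run as 8- and 11-point dose responses; RLUs normalized to DMSO (negative) and no-cell (cytotoxicity) controls.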

MCC-13 = assay: as above; conditions: MCC and control cell lines, CellTiter-Glo viability, 72 h; series mostly up to 46 µM
How it was run: as §3

MCC-26 = assay: as above; conditions: MCC and control cell lines, CellTiter-Glo viability, 72 h; series mostly up to 46 µM
How it was run: as §3

MKL-2 = assay: as above; conditions: MCC and control cell lines, CellTiter-Glo viability, 72 h; series mostly up to 46 µM
How it was run: as §3

NIH3T3 [4] = assay: as above; conditions: MCC and control cell lines, CellTiter-Glo viability, 72 h; at 44.8 µM (top of the series) unless noted
How it was run: as §3

MKL-1 = assay: as above; conditions: MCC and control cell lines, CellTiter-Glo viability, 72 h; series mostly up to 46 µM
How it was run: as §3

HEK293 = assay: Cytotoxic Profiling of Annotated Libraries Using Quantitative High-Throughput Screening (AID 1296008); conditions: Five cell lines viability, CellTiter-Glo ATP luminescence, 48-72 h; max response: active compounds read low; as to max response: % is scaled to controls: 0 for no effect and ±100 for the full control effect
How it was run: as §2
Also: nearly all actives have a fitted effect of over 60% in size.
Potency is read from the fitted curve at half-maximal effect.

CCCCCC=CCC=CCCCCCCCC(=O)OCC
active: Potency (MKL-2) 15 µM
inactive: Potency (PC15) | Potency (PC26) | Potency (PC49) | Potency (SC27B) | Potency (TAB109) | Potency (TAB113) | Potency (TAB165) | Potency (W2) | max response (CRL-7250) -11.8% | outcome (HaCat [1]) | max response (KB-3-1) -4.13% | outcome (NIH3T3 [2]) | outcome (HACAT [3]) | Potency (MCC-13) | Potency (MCC-26) | outcome (NIH3T3 [4])

C[C@H]1C[C@H]2[C@@H]3CCC4=CC(=O)C=C[C@]4(C)[C@@]3(Cl)[C@@H](O)C[C@]2(C)[C@@]1(O)C(=O)CO
inactive: Potency (PC15) | Potency (PC26) | Potency (PC49) | Potency (SC27B) | Potency (TAB109) | Potency (TAB113) | Potency (TAB165) | Potency (W2) | outcome (CRL-7250) | max response (HaCat [1]) -6.93% | max response (KB-3-1) 6.92% | max response (NIH3T3 [2]) -12.3% | Potency (MCC-13) | Potency (MCC-26) | Potency (MKL-1)

CN1CCC(=C2c3ccccc3Sc3ccccc32)CC1
active: Potency (SC27B) 11.2 µM | Potency (TAB109) 11.2 µM | Potency (TAB113) 11.2 µM | Potency (TAB165) 7.94 µM | Potency (W2) 2.13 µM | Potency (MKL-2) 13.3 µM
inactive: Potency (PC49) | max response (CRL-7250) -1.99% | outcome (HaCat [1]) | max response (KB-3-1) -16.3% | max response (NIH3T3 [2]) -14.3% | outcome (HACAT [3]) | Potency (MCC-13) | Potency (MCC-26)

CC(=O)N/N=C/c1ccc([N+](=O)[O-])o1
active: Potency (TAB109) 6.31 µM | Potency (TAB165) 12.6 µM | Potency (MKL-2) 6.68 µM
inactive: Potency (PC26) | Potency (PC49) | max response (CRL-7250) -0.507% | outcome (HaCat [1]) | max response (KB-3-1) -2.33% | outcome (HACAT [3]) | Potency (MCC-26)

OC(CCN1CCCCC1)(c1ccccc1)c1ccccc1
active: Potency (TAB113) 8.91 µM | Potency (TAB165) 14.1 µM | Potency (W2) 4.26 µM
inactive: outcome (CRL-7250) | outcome (HaCat [1]) | max response (KB-3-1) 16.8% | max response (NIH3T3 [2]) 2.78% | outcome (HACAT [3]) | Potency (MCC-13) | Potency (MKL-1) | Potency (MKL-2)

COc1ccc(CN2CCN(C(c3ccc(F)cc3)c3ccc(F)cc3)CC2)c(OC)c1OC
active: Potency (PC26) 12 µM | Potency (SC27B) 10 µM | Potency (TAB109) 11.2 µM | Potency (TAB113) 8.91 µM | Potency (TAB165) 7.08 µM | Potency (W2) 3.38 µM
inactive: outcome (CRL-7250) | max response (HaCat [1]) -19.9% | outcome (HaCat [1]) | max response (KB-3-1) 6.7% | max response (NIH3T3 [2]) 1.96% and 2.43% | outcome (HACAT [3]) | Potency (MCC-13)

CN(C)CC/C=C1/c2ccccc2COc2ccc(CC(=O)O)cc21
inactive: max response (CRL-7250) 2.78% | max response (HEK293) 1.17% | max response (HaCat [1]) -4.81% | max response (NIH3T3 [2]) -1.64% | Potency (MCC-13) | Potency (MKL-1) | Potency (MKL-2)

CN(C)C(=S)SC(=S)N(C)C
inactive: max response (KB-3-1) 31.5%
active: Potency (TAB113) 11.2 µM | Potency (TAB165) 11.2 µM | Potency (W2) 9.53 µM | Potency (CRL-7250) 8.41 µM | Potency (HEK293) 5.96 µM | Potency (NIH3T3 [2]) 2.66 µM | Potency (MCC-13) 2.99 µM | Potency (MKL-2) 3.35 µM

CCOC(=O)[C@H](CCc1ccccc1)N[C@@H](C)C(=O)N1Cc2ccccc2C[C@H]1C(=O)O
inactive: max response (CRL-7250) -9.56% | outcome (HaCat [1]) | max response (KB-3-1) 21.9% | max response (NIH3T3 [2]) -19.6% | outcome (HACAT [3]) | Potency (MCC-13)

CCCCOc1ccc(OCCCN2CCOCC2)cc1
inactive: Potency (PC15) | Potency (PC26) | Potency (PC49) | Potency (SC27B) | Potency (TAB109) | Potency (TAB113) | Potency (TAB165) | Potency (W2) | max response (CRL-7250) 2.95% | max response (HaCat [1]) -3.82% | max response (KB-3-1) 3.23% | Potency (MCC-13) | Potency (MCC-26) | Potency (MKL-1) | Potency (MKL-2)

COc1cc(OC)cc(OC)c1
inactive: Potency (PC15) | Potency (PC26) | Potency (PC49) | Potency (SC27B) | Potency (TAB109) | Potency (TAB113) | Potency (TAB165) | Potency (W2) | max response (CRL-7250) -8.4% | max response (HEK293) 0.846% | max response (HaCat [1]) 4.71% | max response (NIH3T3 [2]) -4.81% | Potency (MCC-13) | Potency (MCC-26) | Potency (MKL-1) | Potency (MKL-2)

CC1(C)O[C@@H]2C[C@H]3[C@@H]4C[C@H](F)C5=CC(=O)C=C[C@]5(C)[C@H]4[C@@H](O)C[C@]3(C)[C@]2(C(=O)CO)O1
inactive: max response (CRL-7250) -27.4% | max response (HEK293) -23.8% | max response (NIH3T3 [2]) -4.68% | Potency (MCC-13) | Potency (MKL-1) | Potency (MKL-2)

CCCCCCCCCCCCCCCC[N+](C)(C)CC
active: Potency (PC15) 8.91 µM | Potency (PC26) 5.36 µM | Potency (SC27B) 5.62 µM | Potency (TAB109) 4.47 µM | Potency (TAB113) 5.01 µM | Potency (TAB165) 4.47 µM | Potency (W2) 3.79 µM | Potency (CRL-7250) 6.68 µM | Potency (HEK293) 2.99 µM | Potency (HaCat [1]) 5.96 µM | Potency (MKL-1) 0.119 µM | Potency (MKL-2) 0.0473 µM

O=C1[C@H]2CCCC[C@H]2C(=O)N1CCCCN1CCN(c2nsc3ccccc23)CC1
inactive: Potency (PC49) | Potency (SC27B) | Potency (TAB109) | Potency (TAB113) | outcome (CRL-7250) | max response (HaCat [1]) -5.6% | max response (KB-3-1) 2.4% | max response (NIH3T3 [2]) 2.44% | Potency (MCC-13) | Potency (MKL-1)
active: Potency (W2) 15.1 µM
